# Sampled rows, rich in hits. Any-hit rate of the full collection: about 7.5%.
# SMN2 splice up: enhancers of SMN2 splice variant expression. HEK293 SMN2-luciferase splicing reporter, luminescence, 30-36 h. Potency, µM (doses to about 46.1 µM), inactives show at the top dose activity change, positive = activation, hits mostly activators. actives 2.8% (n = 210,000); also: % of control where 0% means no effect; nearly all actives have a fitted effect of over 55% in size
#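 HEK293 cells carry an SMN2 […]–luciferase reporter in which exon 7 inclusion puts luciferase in frame. Cells were plated 10-12 h before compound addition, then incubated 30-36 h at 37C. ONE-Glo luminescence was read; sodium butyrate at 4.5 mM final served as control.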
# Luc counter: counter-screen: inhibitors of Kinase-Glo firefly luciferase | Q27757 | Kinase-Glo luciferase, ATP luminescence, 8 min | Potency, µM (top dose mostly 38.3 µM), without a hit: at the top dose activity change, negative = inhibition, usual class: inhibitors | actives 0.28% (n = 200,000); also: % is scaled to controls: 0 for no effect and ±100 for the full control effect; nearly all actives have a fitted effect of over 60% in size
#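 Substrate mix (final 50 mM imidazole pH 7.2, 50 mM KCl, 7 mM MgCl2, 10 uM ATP, 0.01% Tween 20, 0.05% BSA) plus pin-tool compound, then Kinase-Glo detection mix; 8 min ambient, luminescence read.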
# NPC1 promoter act: activates the NPC1 promoter | Huh7 NPC1 promoter luciferase reporter, 24 h | Potency, µM (doses to about 9.22 µM), for the others: at the highest dose activation, most hits filed as activators | actives 2.4% (n = 320,000) | AID 485313; also: % of control where 0% means no effect; nearly all actives have a fitted effect of over 60% in size
#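 Stably transfected Huh7 (NPC1 promoter→luciferase), 1500 cells/well in Opti-MEM + 10% FBS, 2 h settle, then compound 24 h at 37 °C. Luminescence after 10 min with Amplite reagent.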
# ELG1 genotoxic: induces genotoxicity in HEK293T cells with luciferase-tagged ELG1. HEK293T ELG1-luciferase reporter, luminescence, 16 h. Potency, µM (top dose mostly 46 µM), without a hit: at the highest dose activity change, positive = activation, hits mostly activators. actives 1.3% (n = 330,000); also: % of control where 0% means no effect; nearly all actives have a fitted effect of over 60% in size
#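 Quantitative HTS format in 1536-well plates. HEK293T ELG1-luciferase reporter cells receive test compound and are incubated 16 hr at 37 °C, 5% CO2; ONE-Glo added, 30 min room temperature, then luminescence read.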
# FLuc counter: inhibits or activates purified firefly luciferase, miR-21 counter-screen. AID 588342. P08659. purified FLuc, Km substrates, luminescence inhibition. actives 6.9% (n = 360,000). Potency, µM (highest dose often 57.5 µM), inactives show at the top dose activity change, negative = inhibition, usual class: inhibitors;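 also: plate controls were vehicle for no effect and reference inhibitor for full effect; nearly all actives have a fitted effect of over 55% in size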
# Target sequence (P08659 whole entry, looked up): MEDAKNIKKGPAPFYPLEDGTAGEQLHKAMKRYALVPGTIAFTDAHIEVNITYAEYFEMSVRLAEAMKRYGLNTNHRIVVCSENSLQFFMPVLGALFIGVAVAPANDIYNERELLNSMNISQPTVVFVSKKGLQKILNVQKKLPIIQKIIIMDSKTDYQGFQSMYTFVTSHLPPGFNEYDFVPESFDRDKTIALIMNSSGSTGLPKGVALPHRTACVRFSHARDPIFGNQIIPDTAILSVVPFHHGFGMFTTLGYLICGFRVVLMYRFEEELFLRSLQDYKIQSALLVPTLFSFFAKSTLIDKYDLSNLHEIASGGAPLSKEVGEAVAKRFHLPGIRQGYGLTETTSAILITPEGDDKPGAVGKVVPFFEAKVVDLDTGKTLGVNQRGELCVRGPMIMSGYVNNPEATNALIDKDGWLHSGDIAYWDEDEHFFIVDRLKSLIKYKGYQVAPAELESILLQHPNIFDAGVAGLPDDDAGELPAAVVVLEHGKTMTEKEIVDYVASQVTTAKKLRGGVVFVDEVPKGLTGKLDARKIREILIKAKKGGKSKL
#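 Purified P. pyralis luciferase (10nM final) with 10uM D-luciferin and 10uM ATP (Km levels) in 50mM Tris acetate pH 7.5, 10mM Mg acetate, 0.01% Tween-20, 0.05% BSA; qHTS 6-point titration, ~60 µM downward; luminescence read.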
# Rab9 promoter act: activators of Rab9 promoter; Huh7 Rab9 promoter-luciferase reporter, luminescence, 24 h; Potency, µM (highest dose often 9.22 µM), for inactives: at the highest dose activation, negative = inhibition, most hits filed as activators; actives 2.8% (n = 320,000); AID 485297; also: % of control where 0% means no effect; nearly all actives have a fitted effect of over 60% in size
#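 Huh7 cells stably carrying a Rab9 promoter-luciferase reporter, 1500 cells per well in OP-MEM I with 10% FBS, treated with compound 24 hours at 37C. Luciferase activity read by luminescence after 10 minutes with Amplite reagent.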
# * hit, by the source's call; ? = inconclusive; . = no result given; [ ] = another dose, or the depositor's remark. Calls follow the shape of the dose curve; as a rule, active = well fitted curve in the direction sought with a large enough effect; inconclusive = small, poorly fitted or top-dose-only effect, or another doubt; inactive = no such curve, though single readings can be large; an effect the other way counts as inactive or inconclusive. Potency is read from the fitted curve at half-maximal effect.
SMILES,SMN2 splice up,Luc counter,NPC1 promoter act,ELG1 genotoxic,FLuc counter,Rab9 promoter act
CCN(Cc1nc(-c2ccc(OC)cc2)oc1C)S(=O)(=O)c1ccc(C)cc1,.,.,.,.,-10.5%,.
CCN(CC)C(=O)[C@H]1C[C@H](CC(=O)NCCCOC)C(=O)N2CCc3c([nH]c4cc(CCC(=O)N(C)C)ccc34)[C@]12C,.,.,.,6.3%,.,.
Cc1ccnc(NC(=O)Nc2cccc(F)c2)c1,3.55µM*,-17.2%,1.58µM*,0.92µM*,0.953µM*,1µM*
CCOC(=O)SC1=N/C(=C\c2ccc(N(C)C)cc2)C(=O)S1,0.7%,-4.8%,-1.3%,0.6%,9.53µM*,-1.9%
Cc1ccccc1C(=O)Nc1cccc(C(=O)Nc2ccccc2C(=O)O)c1,.,.,-1.5%,-2.9%,26.9µM*,-2.9%
CCOc1ccccc1NC(=O)CCS(=O)(=O)c1ccc2c(c1)oc(=O)n2C,.,.,.,.,-1.0%,.
Cn1c(/N=C/c2cccs2)nc2ccccc21,0.3%,?,-1.6%,2.1%,1.07µM*,-7.8%
O=C(O)c1cccc(NC(=O)c2ccccc2NC(=O)c2ccccc2F)c1,.,.,-2.3%,-0.2%,10.7µM*,13.4%
Cc1ccc(NC(=O)c2ccc3c(c2)C(=O)N(Cc2cccnc2)C3=O)c(C)c1,-11.1%,1.5%,-0.8%,2.1%,0.6%,-3.2%
O=C(NCCc1ccccc1)c1sc2ncccc2c1-n1cccc1,.,.,.,.,-14.6%,.
CCOc1ccc(C(=O)Nc2ccc(-c3nc4cc(C)ccc4o3)cc2)cc1,.,.,.,.,-13.6%,.
O=C(Nc1nccs1)c1ccc(NC(=O)c2ccco2)cc1,?,-3.0%,3.98µM*,?,16.9µM*,2.82µM*
CCN1C(=O)c2ccc(C(=O)Nc3nccs3)cc2C1=O,2.1%,0.5%,0.3%,0.1%,?,-3.3%
C=C(C)COc1ccc2c(c1)CCC1C2CC[C@]2(C)C(=O)/C(=N/O)CC12 (stereo partly drawn),4.3%[9.22 µM],-6.8%[7.66 µM],.,.,.,.
CCOC(=O)Cc1csc(NC(=O)COc2ccc3ccccc3c2)n1,-6.9%,-2.0%,1.4%,-0.4%,13.5µM*,-6.2%
Cc1nn(-c2ccccc2)c(OC(=O)c2ccccc2F)c1S(=O)(=O)c1ccccc1,-4.1%,.,.,.,?,.
O=C(c1ccccc1)c1cnc(-c2ccccc2)s1,12.6µM*,-24.7%,0.501µM*,2.06µM*,1.2µM*,0.316µM*
Cc1cccc(NS(=O)(=O)c2ccc3c(c2)C(C)(C)C(=O)N3C)c1,.,.,.,.,-2.7%,.
COc1ccc(-c2cc(C(=O)N/N=C/c3ccc(OC)c(OC)c3)[nH]n2)cc1,.,-19.6%,.,.,.,.
CC(/C=C1\SC(=S)N(CCC(=O)Nc2ccc(O)cc2)C1=O)=C\c1ccccc1,.,.,17.8%,-4.3%,-8.4%,16.4%
CCOc1ccc(-c2nnc(SCC(=O)Nc3cc(F)ccc3F)o2)cc1,.,.,.,.,-15.2%,.
Nc1c(C(=O)Nc2nc3ccccc3s2)sc2nc(-c3cccs3)ccc12,?,-7.6%,?,?,2.39µM*,?
O=C(N/C=C/c1ccco1)NCc1ccccc1,7.4%,1.0%,-1.6%,0.4%,-10.2%,1.3%
Nc1nc(=O)n(C2OC(CO)C(O)C2O)cc1Cl (stereo not drawn),-10.7%,-4.5%,.,.,.,.
Cc1ccc(N2CCN(C(=O)C3CCN(S(=O)(=O)c4ccc5c(c4)oc(=O)n5C)CC3)CC2C)cc1 (stereo not drawn),-9.0%,.,.,.,-5.1%,.
SMILES,SMN2 splice up,Luc counter,NPC1 promoter act,ELG1 genotoxic,FLuc counter,Rab9 promoter act
CCCCC(=O)Nc1cccc(-c2nnc(-c3ccccc3)o2)c1,?,2.9%,8.3%,-1.9%,?,18.8%
COc1cccc2c(C)cc3nnc(SCC(=O)Nc4ccc(C)cc4)n3c12,.,.,.,.,-15.2%,.
O=C(Nc1cccnc1)Nc1cccc([N+](=O)[O-])c1,.,.,10.6%,-8.5%,-18.2%,5.3%
O=C(N/N=C/c1cccs1)c1cccc(NC(=O)c2ccccc2Cl)c1,0.6%,-1.8%,9.8%,0.9%,23.9µM*,8.0%
C/C=C\C=C/C(=O)Nc1cccc(C2=NOC3(C2)C[C@@H](C(N)=O)N(C(=O)C2(C)CC2)C3)c1 (stereo partly drawn),.,.,5.4%,7.0%,15.1µM*,3.6%
CCOC(=O)Cc1csc(NC(=O)COc2ccc(OC)cc2)n1,1.8%,1.5%,-1.2%,3.4%,19µM*,-2.1%
C=CCN=C(NC#N)SCC(=O)c1cccc(OC)c1,?,11.8%,3.55µM*,6.1%,?,?
Cc1ccc(C(=O)N(C)CCOc2ccccc2)cc1S(=O)(=O)N1CCCCC1,.,.,-3.6%,-0.2%,0.6%,-4.6%
CC(C)c1ccc(NC(=O)c2snc3ccc(Cl)cc23)cc1,14.1µM*,-0.6%,2.51µM*,?,7.57µM*,2.24µM*
COC(=O)c1cc2sc(C)cc2n1Cc1cccc(OC)c1,-12.7%,.,.,.,-11.4%,.
O=C(Cc1ccc(Br)cc1)N1CCc2ccccc2C1,.,.,?,?,16.9µM*,?
Cc1ccccc1/C=N/N1CCN(c2ccccc2)CC1,?,1.1%,21.1%,16.6%,16.9µM*,16.7%
COC(=O)c1cccc(NC(=O)c2ccco2)c1,?,-2.1%,13.9%,-0.4%,-17.7%,13.3%
O=C(O)c1cccc(NC2=C(Cl)C(=O)c3ccccc3C2=O)c1,3.8%,-7.5%,24.9%,-23.6%,16.9µM*,?
CCN=C1NN=C(c2c[nH]c3ccccc23)CS1,.,-4.1%,3.55µM*,?,6.01µM*,1.12µM*
O=C(CCSc1ccccc1)N1CCN(c2ccccc2)CC1,22.4µM*,2.6%,2.82µM*,?,19µM*,2.82µM*
Nc1nc2ccccc2[nH]1,-5.7%,.,-0.5%,-1.5%,-0.3%,2.7%
COc1ccc(OC)c(NC(=O)NCc2cccnc2)c1,.,.,-2.6%,0.4%,5.4%,3.4%
O=c1oc(-c2ccccc2)nc2sc3c(c12)CCCC3,?,?,23.7%,22.8%,1.2µM*,?
CC(C)c1ccc(NS(=O)(=O)c2ccc3[nH]cc(C(=O)N4CCCC4)c(=O)c3c2)cc1,5.4%,.,.,.,?,.
CC(=O)Nc1nonc1-c1nnc(SCC(=O)Nc2cc(C)cc(C)c2)n1-c1ccccc1,.,.,.,.,-6.9%,.
COc1ccc2c(c1)CC(C(=O)Nc1ccc(Br)c(C)c1)CO2 (stereo not drawn),.,.,.,.,-0.7%,.
CCOc1ccccc1NS(=O)(=O)c1ccc2oc(=O)c3ncn(C)c3c2c1,.,.,.,.,0.2%,.
CC(=O)Nc1nnc(-c2ccc3c(c2)CCCC3)o1,?,11.3%,?,?,12µM*,3.98µM*
CCCCc1c(C)nn(-c2nnc3c4ccccc4n(C)c3n2)c1C,-5.1%,-3.1%,21.9%,2.5%,6.75µM*,6.3%
N#C/C(=C\c1ccccc1O)C(=O)Nc1ccccn1,.,.,-5.6%,5.5%,4.78µM*,20.1%
COc1ccc(CCNC(=O)CCn2c(=O)c3ccccc3n(Cc3c(C)cc(C)cc3C)c2=O)cc1OC,4.4%,.,.,.,-0.2%,.
